From PubChem BioAssay
Measured potencies and affinities stand elsewhere. The source made the active and inactive calls.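 How the source made its calls: active means fitted dose curve reaches 40% lysis signal rise at or below the highest valid concentration tested for that sample; inconclusive means flat fit between 30% and 70%, or poor curve fit; inactive means signal falls, stays flat within 30%, or no crossing.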

Assay: C. neoformans lysis by adenylate kinase leakage – AK release luminescence, cherry-picks, dose response (AID 687000);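 further: luminescent detection of adenylate kinase leaking from lysed yeast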
Conditions: 4 h, 100% = twice the neutral-control signal; series mostly up to 15 µM

outcome, inactive:
Cc1ccc(N2C(=O)CC(N3CCN(c4ccc(F)cc4)CC3)C2=O)c(C)c1 (centres undefined), C[C@H](CO)N1C[C@H](C)[C@H](CN(C)CC2CCCCC2)Oc2c(NS(C)(=O)=O)cccc2C1=O, Cc1c(Cl)cccc1NC(=O)C1NC(=O)CC1c1ccccc1 (centres undefined), CC(C)C(=O)N1CCC1(C)C(=O)Nc1ccccc1C(C)(C)C (centres undefined), CCC(=O)N1[C@H](CO)[C@H](c2ccc(-c3ccc(F)cc3)cc2)[C@@H]1CNC(C)=O, COc1ccccc1-c1ccc([C@H]2[C@H](C#N)N(C(=O)C3CC3)[C@H]2CO)cc1, Cc1ccc(S(=O)(=O)N(C)C[C@H]2Oc3c(cccc3N(C)C)C(=O)N([C@@H](C)CO)C[C@H]2C)cc1, COc1ccc(NC(=S)NCc2ccccc2Cl)c(OC)c1, Cc1cccc(C)c1NC(=O)C1CCCN1C(=O)OC(C)(C)C (centres undefined), C#CCN(C(=O)c1ccc(OC2CCN(C(=O)CCOC)CC2)cc1)C1CCCCC1, CCC(=O)Nc1ccc2c(c1)OC[C@H](C)N(C(=O)c1ccc(F)cc1)C[C@@H](C)[C@@H](OC)CN(C)C2=O, CCOC(=O)CSc1ncnc2c1cnn2-c1ccc(Cl)cc1, Cc1ccc(NC(=O)C2CCC(=O)N2)cc1C (centres undefined), CCc1ccc(NC(=O)[C@H](C)NC(=O)C2CCN(C(=O)[C@@H](N)CC(C)C)CC2)cc1, CCCNC(=O)[C@H]1[C@H](CO)[C@H]2Cn3c(cccc3=O)[C@@H]1N2C(=O)Nc1cc(F)ccc1F, CNC[C@@H]1Oc2ccc(NS(=O)(=O)c3ccc(Cl)cc3)cc2C(=O)N([C@H](C)CO)C[C@H]1C, CC(C)NC(=O)Nc1ccc2c(c1)C(=O)N([C@H](C)CO)C[C@H](C)[C@H](CN(C)Cc1ccncc1)OCCCC[C@H](C)O2, CNC[C@H]1OCCCC[C@H](C)Oc2ccc(NC(=O)Cc3ccccc3)cc2C(=O)N([C@H](C)CO)C[C@@H]1C, Cc1ccccc1OCC(=O)NC(C)c1ccccc1 (centres undefined), CCNC(=O)CN(c1ccc(Cl)cc1)S(=O)(=O)c1ccccc1, Cc1noc(C)c1NC(=O)N(C)C[C@H]1Oc2ccc(NC(=O)C3CC3)cc2CC(=O)N([C@@H](C)CO)C[C@H]1C, CC(C)NC(=O)N(C)C[C@@H]1Oc2c(NC(=O)C3CCCCC3)cccc2C(=O)N([C@@H](C)CO)C[C@@H]1C, C[C@@H]1CN([C@H](C)CO)C(=O)c2ccccc2-c2ccccc2CO[C@H]1CN(C)S(=O)(=O)c1cccc(C#N)c1, C[C@@H]1CN([C@H](C)CO)C(=O)Cc2cc(NC(=O)CCCCCC(=O)Nc3ccccc3N)ccc2O[C@H]1CN(C)C(=O)Nc1ccccc1, O=C(c1cccc(F)c1)N1C[C@H]2[C@@H](c3ccccc31)[C@@H](CO)N2Cc1cocn1, C[C@H]1CN([C@@H](C)CO)C(=O)c2cc(C#CC3(O)CCCC3)cnc2O[C@@H]1CN(C)Cc1cccnc1, Cc1ccccc1-n1ncc2c(SCC(=O)N3c4ccccc4CC3C)ncnc21 (centres undefined), CCN1C(=S)N[C@@H](c2cccc(F)c2)C(C(=O)OC)=C1C, COC(=O)C1=C(C)N(Cc2ccccc2)C(=O)N[C@H]1c1cccc(F)c1, Cc1cc(C)c(NC(=O)CNC(=O)CNC(=O)C2CCCCC2)c(C)c1, CC(C)(C)SCCNC(=O)CN(c1ccccc1)S(=O)(=O)c1ccccc1, Cc1ccc(N(C(=O)C2CCC(=O)N2)C2(C(=O)NC3CCCC3)CCCCC2)cc1 (centres undefined), Cc1c(C(=O)NC(=S)Nc2ccc(N3CCOCC3)cc2)cccc1[N+](=O)[O-], CC(=O)c1cccc(NC(=S)NC2CCCCCCC2)c1, Cc1cc(C(=O)Nc2cccc3c2O[C@@H](CN(C)S(=O)(=O)c2ccccc2)[C@@H](C)CN([C@@H](C)CO)C3=O)n(C)n1, CC(C)Sc1nc2ncnc(N)c2[nH]1, Cc1ccc(C2CC(c3cccs3)=NN2C(=O)c2ccc(Br)o2)cc1 (centres undefined), COCC#Cc1ccc2c(c1)O[C@H](CN(C)S(=O)(=O)c1ccc(OC)cc1)[C@H](C)CN([C@H](C)CO)S2(=O)=O, CCC(=O)N1CCCC1(C)C(=O)Nc1ccc(C)c(C)c1 (centres undefined)
